In ChEMBL document CHEMBL1157539, “Thousands of chemical starting points for antimalarial lead identification” (Nature, 2010):

Legend:
Type in all cases: functional
Plasmodium falciparum [1] = experiment: GSK_TCMDC: Inhibition of Plasmodium falciparum 3D7 in whole red blood cells, using parasite LDH activity as an index of growth. Test compounds present at 2uM
Plasmodium falciparum [2] = experiment: GSK_TCMDC: Inhibition of Plasmodium falciparum Dd2 in whole red blood cells, using parasite LDH activity as an index of growth. Test compounds present at 2uM
HepG2 = experiment: GSK_TCMDC: Percent inhibition of human HepG2 cell line. Test compounds present at 10uM.

Row | Compound | Inhibition (Plasmodium falciparum [1]) | Inhibition (Plasmodium falciparum [2]) | Inhibition (HepG2)
1 | Cc1ccc(CN2CCCN(Cc3cccc(NC(=O)c4cc5ccccc5s4)c3)CC2)cc1.O=C(O)C(F)(F)F | 87% | 28% | 32%
2 | CCCc1cc(OC)c(CC2c3cccc(O)c3CCN2C)cc1OC.Cl (configuration not stated) | 100% | 99% | 3%
3 | COc1ccc(NCc2cccc(-c3cccc(CNCCc4ccccc4)c3)c2)cc1.O=C(O)C(F)(F)F | 96% | 14% | 41%
4 | CCCC(CNCc1cccc(OCC)c1)CNc1cc(=O)c2ccccc2[nH]1 (configuration not stated) | 100% | 97% | 0%
5 | COc1ccccc1C1CC(c2ccc(C)cc2)=NN1C(=O)c1ccccc1 (configuration not stated) | 98% | 45% | 37%
6 | CC(Cc1ccc(C(=O)N2CCN(C(=O)c3ccc(CC(C)NCCc4cccc(Cl)c4)cc3)CC2)cc1)NCCc1cccc(Cl)c1 (configuration not stated) | 100% | 85% | 99%
7 | O=C(Nc1ccc2oc(-c3ccc(Br)cc3)nc2c1)c1ccc([N+](=O)[O-])o1 | 92% | 21% | 9%
8 | Clc1ccc(Sc2cncnc2N2CCOCC2)cc1 | 95% | 0% | 66%
9 | CCC(C)OC(=O)C1=C(C)NC2=C(C(=O)CC(c3ccc(OC)c(OC)c3)C2)C1c1ccc(O)cc1 (configuration not stated) | 100% | 97% | 3%
10 | Cc1ccc(C)c(-n2c(SCC(=O)Nc3ccc(C(N)=O)cc3)nnc2-c2cccc(Cl)c2)c1 | 92% | 91% | 6%
11 | CC[C@H](NC(=O)c1ccc(NC(=O)OC(C)(C)C)cc1)C(=O)N[C@@H](CO)C(=O)NCCCCc1ccccc1 | 98% | 94% | 0%
12 | N#Cc1ccc(-c2ccc(OCC(O)CN3CCCN(C(=O)C(c4ccc5c(c4)OCO5)N4CCN(C/C=C/c5ccccc5)CC4)CC3)cc2)cc1 (configuration not stated) | 99% | 77% | 25%
13 | O=C(Nc1ccc(-c2cccc(-c3nc4cc(F)ccc4[nH]3)c2)cc1)Nc1ccsc1 | 100% | 51% | 34%
14 | Clc1cc(Nc2ccnc3ccc(Br)cc23)ccc1Oc1ccc(Cl)c2ccccc12 | 99% | 86% | 6%
15 | COc1cc(Cc2cnc(N)nc2N)ccc1Oc1ccc(N)cc1 | 93% | 0% | 0%
16 | Cc1cc(NC2CCCC2)nc(Nc2ccccc2)n1 | 100% | 75% | 26%
17 | Cc1ccc(-n2ncc(C(=O)Nc3cc(Cl)cc(Cl)c3)c2C2CCNCC2)cc1C.Cl | 100% | 77% | 65%
18 | NC1CCN(Cc2cccc(-c3csc(-c4nc5ccccc5[nH]4)c3)c2)C1.O=C(O)C(F)(F)F (configuration not stated) | 99% | 10% | 10%
19 | O=C(Nc1cccc(-c2csc(-c3nc4ccccc4[nH]3)c2)c1)c1ccoc1 | 96% | 67% | 36%
20 | CC1CCCN1Cc1cccc(-c2ccc(C(=O)NCCOc3ccccc3)s2)c1.O=C(O)C(F)(F)F (configuration not stated) | 83% | 0% | 26%
21 | O=C(/C=C/c1ccc(Cl)c(Cl)c1)N1CCC(CN2CCC(c3c[nH]c4cnccc34)CC2)CC1 | 100% | 100% | 39%
22 | O=C(/C=C/c1ccc(Cl)c(Cl)c1)N1CCC(C(O)CN2CCC(c3c[nH]c4ccccc34)CC2)CC1.O=C(O)C(F)(F)F (configuration not stated) | 99% | 46% | 14%
23 | COc1cc([N+](=O)[O-])ccc1NC(=O)Nc1ccc(OC(F)(F)F)cc1 | 84% | 72% | 14%
24 | CCOC(=O)Nc1cc(-c2csc(N=C(N)N)n2)cc([N+](=O)[O-])c1 | 100% | 88% | 12%
25 | CC(=O)Nc1ccc(C(=O)Nc2cccc(-c3cccc(-c4nc5ccccc5[nH]4)c3)c2)cn1 | 100% | 100% | 3%
26 | CCCCOc1ccc(N2C(N)=NC(N)=NC2(C)C)cc1.Cl | 97% | 3% | 16%
27 | Cn1cncc1C(=O)Nc1cccc(-c2ccc(-c3nc4ccccc4[nH]3)s2)c1 | 100% | 25% | 0%
28 | CC(C)CNCc1cccc(-c2ccc(CNC3CCN(Cc4ccccc4)CC3)cc2)c1.O=C(O)C(F)(F)F | 100% | 99% | 44%
29 | O=C(Cn1c(CCc2cccc(F)c2F)nc(=O)c2ccccc21)N(CCCN1CCCC1)Cc1ccc(-c2ccc(C(F)(F)F)cc2)cc1.O=C(O)C(O)C(O)C(=O)O | 100% | 80% | 54%
